Assay in all cases: NCI-60 one-dose screen, 48 h (100 = growth as untreated, 0 = no growth, -100 = all killed)
The subject of one test is BT-549 breast. The settings on record: 10 µM unless noted.
The subject of another test is MDA-MB-435 melanoma. The settings on record: 10 µM unless noted.
The next test deals with SW-620 colon. The settings on record: 10 µM unless noted.
The test system of the next test is MCF7 breast. The settings on record: 10 µM unless noted.
The test system of a further test is HCT-116 colon. The note with it: 10 µM unless noted.
For the next test, the system named is HCC-2998 colon. The settings on record: 10 µM unless noted.
Another test concerns KM12 colon. The note with it: 10 µM unless noted.
Another test concerns T-47D breast. The note with it: 10 µM.

SMILES strings stand for the structures. Compounds without any hit were thinned out: in the full panel of roughly 83,000, 20% have a hit.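 Assay: single dose, 48 h. Readout: percent growth (0 = no net growth; negative = cell death). Active: <10.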 A number with no mark means an inactive call. Active and inactive are the calls of the source.

Consider `O=C(c1cnn2c1NC(c1ccc(F)cc1)C2)N1CCCCC1` (stereo not drawn), for which the growth in the test on BT-549 breast was 110%; in the test with MDA-MB-435 melanoma it was 94.8%; in the test with SW-620 colon it was 102%; in the test on MCF7 breast, 93.2%; in the test with HCT-116 colon, 98.2%; in the test with HCC-2998 colon, 113%. In the test on KM12 colon, the growth is 106%.

For the compound `NC1=NC(c2ccccc2OS(=O)(=O)c2ccc(Br)cc2)n2c(nc3ccccc32)N1` (stereo not drawn), the growth was 81.2% in the test on T-47D breast; 73.1% in the test with MDA-MB-435 melanoma; 96% with SW-620 colon; 77.3% with MCF7 breast; 100% with KM12 colon.

Turning to `COc1cc(-c2nc(Nc3nc4ccccc4[nH]3)nc(N)c2C#N)cc(OC)c1OC`, the growth was 57.8% in the test on T-47D breast; 14.5% with MDA-MB-435 melanoma; 30.9% in the test on MCF7 breast; 43.3% with HCT-116 colon; 36.6% in the test on KM12 colon.

For the compound `CCCCCn1c(=N)n(CC(O)COc2cccc(C)c2)c2ccccc21` (stereo not drawn), the growth with T-47D breast was -0.186% (active); in the test with MDA-MB-435 melanoma, 6.94% (active); with SW-620 colon it was 10.8%; in the test with MCF7 breast it was 7.34% (active); in the test on HCT-116 colon, 11%; in the test with KM12 colon it was 6.37% (active).

Regarding `COc1ccc(-c2c(-c3cc4c(c(OC)c3OC)OCO4)noc2N)cc1`, the growth in the test on T-47D breast is 47.5%; in the test with MDA-MB-435 melanoma, -32.1% (active); in the test on SW-620 colon, 17.9%; in the test with MCF7 breast, 19.7%; in the test with HCT-116 colon it was 22.2%; in the test on HCC-2998 colon, 20.6%. Besides, in the test on KM12 colon, the growth is 18.9%.

On to `CC(=O)Nc1ccc(Sc2ccc([N+](=O)[O-])o2)cc1`, for which the growth in the test with T-47D breast was -34.3% (active); in the test on MDA-MB-435 melanoma, 9.62% (active); in the test with SW-620 colon, -76.5% (active); in the test with MCF7 breast, 26.9%; in the test on HCT-116 colon, -82% (active); in the test on KM12 colon, 56.8%.

As for `C=CC(=O)N1CC2(CC(n3nc(-c4ccc(Oc5ccccc5)cc4)c4c(N)ncnc43)C2)C1`, the growth is 36.4% in the test on T-47D breast; 30.4% in the test on MDA-MB-435 melanoma; 78.8% in the test on SW-620 colon; 26.5% in the test with MCF7 breast; 45.4% in the test with HCT-116 colon; 64.9% with HCC-2998 colon. In addition, in the test with KM12 colon, the growth is 48.9%.

On to `Cc1nn(-c2ccccc2)c2nc3nc4c(c(N)c3c(-c3ccc(Cl)cc3)c12)CCCC4`, for which the growth in the test on T-47D breast is 108%; in the test with MDA-MB-435 melanoma, 97%; in the test on SW-620 colon, 79.5%; in the test on MCF7 breast, 97.8%; in the test on HCT-116 colon it was 80.2%; in the test with HCC-2998 colon, 113%. In the test on KM12 colon, the growth was 105%.

Take `COC(=O)CCC(=O)c1ccccc1`: the growth in the test on T-47D breast is 102%; in the test with MDA-MB-435 melanoma, 96.9%; with SW-620 colon, 106%; with MCF7 breast, 96.1%; in the test with HCT-116 colon, 108%; with KM12 colon, 110%.

As to `CC(=O)OC[C@H](O)[C@@]1(O)CC[C@H]2[C@@H]3CCC4=CC(=O)CC[C@]4(C)[C@H]3[C@@H](O)C[C@@]21C`, the growth in the test on T-47D breast is 113%; in the test on MDA-MB-435 melanoma, 119%; in the test on SW-620 colon, 102%; in the test on MCF7 breast, 112%; in the test on HCT-116 colon, 98.4%; in the test with HCC-2998 colon, 103%. In the test on KM12 colon, the growth is 105%.

For the compound `COc1cccc(Nc2nc(NCCO)c3ccccc3n2)c1`, the growth with T-47D breast is 75.2%; with MDA-MB-435 melanoma, 72.3%; with SW-620 colon, 64.5%; with MCF7 breast, 76.8%; in the test on HCT-116 colon, 72.1%; in the test with HCC-2998 colon it was 87.5%. Moreover, the growth with KM12 colon is 51.2%.

Turning to `O=C1c2ccccc2-c2cn(Cc3ccccc3)c3cccc(c23)C1c1cccnc1` (stereo not drawn), the growth is 43% in the test on T-47D breast; 6.45% (active) in the test with MDA-MB-435 melanoma; 30.8% with SW-620 colon; 12.4% in the test on MCF7 breast; 27.9% in the test with HCT-116 colon; 56.4% in the test on HCC-2998 colon. For the same compound, in the test on KM12 colon, the growth was 30.5%.

Regarding `COc1cc(C2C3=C(COC3=O)N(CCO)c3cc4c(cc32)OCO4)cc(OC)c1O` (stereo not drawn), the growth was 35.3% in the test on T-47D breast; -39.6% (active) in the test with MDA-MB-435 melanoma; 14.8% in the test with SW-620 colon; 19.6% with MCF7 breast; 16.7% in the test on HCT-116 colon; 28.4% in the test on HCC-2998 colon. Besides, the growth in the test with KM12 colon is 20.9%.

Regarding `CN1CCN(C)c2cncc(Br)c2C1=O`, the growth in the test with T-47D breast is 101%; in the test with MDA-MB-435 melanoma it was -81.7% (active); in the test with SW-620 colon it was 102%; with MCF7 breast, 105%; in the test with HCC-2998 colon, 98%; in the test on KM12 colon, 105%.

In the case of `COc1ccc(NC(=O)c2ccc3c(c2)nc(-c2ccc(Cl)cc2)n3-c2cc(C(C)(C)C)[nH]n2)cc1`, the growth in the test with T-47D breast was 74.5%; in the test on MDA-MB-435 melanoma, 88.9%; in the test with SW-620 colon it was 104%; in the test with MCF7 breast it was 83%; with HCT-116 colon, 80.7%; with HCC-2998 colon, 112%. Besides, in the test with KM12 colon, the growth was 84%.

As to `COc1ccc(CSc2nc3cc(OC)c(OC)cc3c(=O)n2-c2ccc(Cl)cc2)cc1`, the growth in the test on T-47D breast is 95.4%; with MDA-MB-435 melanoma, 98%; in the test with SW-620 colon it was 99.2%; in the test on MCF7 breast, 101%; with HCT-116 colon, 98.4%; with KM12 colon, 102%.

With `Cc1ccc(S(=O)(=O)N2CCc3ccc(O)c4c3C2Cc2ccc3c(c2-4)OCO3)cc1` (stereo not drawn), the growth was 46% in the test with T-47D breast; -4.03% (active) in the test with MDA-MB-435 melanoma; 37.2% in the test on SW-620 colon; 20.6% in the test with MCF7 breast; 13% in the test with HCT-116 colon; 12.5% with KM12 colon.

As to `COc1c(O)c2c3c(c1OC)-c1ccccc1CC3N(S(=O)(=O)c1ccc(C)cc1)CC2` (stereo not drawn), the growth in the test on T-47D breast is 62%; with MDA-MB-435 melanoma, -0.0173% (active); with SW-620 colon, 30%; in the test on MCF7 breast it was 20.2%; in the test with HCT-116 colon, 38.6%; in the test on HCC-2998 colon, 89.6%. Also, in the test with KM12 colon, the growth was 27.8%.

For `COc1cc(CNCCCN2C(=O)c3ccc4c5c(ccc(c35)C2=O)C(=O)N(CCCNCc2cc(OC)c(OC)c(OC)c2)C4=O)cc(OC)c1OC`, the growth with T-47D breast was -56.9% (active); in the test on MDA-MB-435 melanoma it was -71.5% (active); in the test with SW-620 colon, -69.8% (active); in the test on MCF7 breast, -58.1% (active); in the test on HCT-116 colon, -61.8% (active); in the test with HCC-2998 colon, -92.4% (active). In the test with KM12 colon, the growth was -86.9% (active).

The record behind these values is PubChem BioAssay (NCI).
